Test results taken from the OligoGym collection.
Note: reference of the scale not given here.

The sequences below were run against DHX35 (assay: pooled miR-30 sensor sort-seq; sequence = guide strand). Conditions: shRNA.
TAAGGGTTGTAAACAACCGTTG showed a sensor-assay potency score (higher = more potent) of -0.768. In the case of TTGAAACTTGACAAGAAGCTTT, the sensor-assay potency score (higher = more potent) was 0.0953. TAGAATGAAACCTCGCTGCATT was tested, and the sensor-assay potency score (higher = more potent) was -0.528. TAGATAAAAGATATCCACCGGA was tested, and the sensor-assay potency score (higher = more potent) was -0.104. TAAAATATGATTCCTAAGCTTG gave a sensor-assay potency score (higher = more potent) of -0.148.

The sequences below were run against DICER1 in the same assay as above. Conditions: shRNA.
TAGATTGAACATAGGATCGATA was tested, and the sensor-assay potency score (higher = more potent) was -1.08. Work on TTTGATTGTAAGAAAGACCATT yielded a sensor-assay potency score (higher = more potent) of -0.387. For TTATTCTTGAATCTGTAGTTGA, the sensor-assay potency score (higher = more potent) was 0.19. TTTTCTTTACAAAAGCTCCTGA showed a sensor-assay potency score (higher = more potent) of 0.34. TTATTTTGTCTGTATCCGCTAA showed a sensor-assay potency score (higher = more potent) of -0.197. TGTAACTTCGACCAACACCTTT was tested, and the sensor-assay potency score (higher = more potent) was -0.933. Sequence TTCCACAGTGACTCTGACCTTC has a sensor-assay potency score (higher = more potent) of 0.615. Work on TTAGATTGAACATAGGATCGAT yielded a sensor-assay potency score (higher = more potent) of 0.532. TATAAATCTGATATGTTCCTGA was tested, and the sensor-assay potency score (higher = more potent) was 0.759. TTGACCAAGAACACCGTCCTTT gave a sensor-assay potency score (higher = more potent) of 0.276. TTGTTTTATAATATTCTGCAAA was tested, and the sensor-assay potency score (higher = more potent) was -0.989. TTAAAGTAGAATCTCTTTCTTT showed a sensor-assay potency score (higher = more potent) of 0.229.

These sequences were tested against DIRAS3 in the same assay as above. Conditions: shRNA.
TATACGTATTGACAACATGGAT gave a sensor-assay potency score (higher = more potent) of -1.16. For TTCCACTCCATCGCACAGGTGG, the sensor-assay potency score (higher = more potent) was -0.748. In the case of TTGTCAAGCAGCTTCTCAGTGG, the sensor-assay potency score (higher = more potent) was -0.353. In the case of TACTTTAAATACATCATGCTAC, the sensor-assay potency score (higher = more potent) was -0.338. In the case of TTTAAATACATCATGCTACATT, the sensor-assay potency score (higher = more potent) was -0.644. Sequence TAATCTCTGATCTTCCTGTGGG has a sensor-assay potency score (higher = more potent) of 0.371. TTGCCGTCGCCACTCTTGCTGT was tested, and the sensor-assay potency score (higher = more potent) was -1.2. TTGTTACCTTTGATCTTGCAGA gave a sensor-assay potency score (higher = more potent) of -0.643. TACATCATGCTACATTTTGTTC gave a sensor-assay potency score (higher = more potent) of -1.42. For TTACAGTCCAAACAACAGCACA, the sensor-assay potency score (higher = more potent) was -1.35. TAACATAGTGAAATGAGTCCAC gave a sensor-assay potency score (higher = more potent) of 0.953.

These sequences were tested against DLAT in the same assay as above. Conditions: shRNA.
In the case of TTCTCTACTGCCAACTTCTTTG, the sensor-assay potency score (higher = more potent) was -0.772. TTGCTGATTGGGATATCTGTGA was tested, and the sensor-assay potency score (higher = more potent) was -0.131. Sequence TATCTTATTAAGTTCTTTCCGT has a sensor-assay potency score (higher = more potent) of 0.0125. For TAGGTGTGATGAGTCCTGCAGG, the sensor-assay potency score (higher = more potent) was -0.602. TAGAAAGGTAATAATGAGGTAT showed a sensor-assay potency score (higher = more potent) of -0.0638. Sequence TTTTTCTACAATGATACAGAGT has a sensor-assay potency score (higher = more potent) of -0.634. For TTGCTAAAGAAACAACATCATT, the sensor-assay potency score (higher = more potent) was -1.57. Work on TTGTCTTATAACTGTGTCCATC yielded a sensor-assay potency score (higher = more potent) of -1.31. In the case of TAAGTCTCCTTCACTTAGCTTC, the sensor-assay potency score (higher = more potent) was -0.196. Work on TTTAAATCTGTTACTTCGGTTG yielded a sensor-assay potency score (higher = more potent) of -0.374. TTTGATTGCATTAATCGCTGTG showed a sensor-assay potency score (higher = more potent) of 0.738. ATATCTGTGAAGACACCTGTAG gave a sensor-assay potency score (higher = more potent) of -0.267.
